Results on 40 compounds are retold here after PubChem BioAssay (NCI).

Molecules are shown by their SMILES. About 83,000 compounds went through this panel and 20% of them were active in at least one assay; those are over-represented in the sample as a whole.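 How to read the values: 0–100, growth inhibition (40 = 60% inhibited); 0, no net growth; -100 to 0, cell death (-40 = 40% of starting cells died; -100 = all dead).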 Unmarked numbers belong to inactive results. Activity calls are given as the source filed them.

This assay deals with PC-3 prostate. Put plainly: NCI-60 one-dose screen, 48 h (100 = growth as untreated, 0 = no growth, -100 = all killed). Particulars: 10 µM unless noted. As for the experimental part: Growth inhibition of the PC-3 human tumor cell line is measured as a screen for anti-cancer activity. Cells are grown in 96 well plates and exposed to the test compound for 48 hours. Compounds are tested at a single concentration, which is 10^-5 M for most compounds. The reported endpoint is percent growth (GI% or GIPRCNT), where numbers from 0 - 100% represent growth inhibition, and numbers from -100% - 0 represent cell death. For example, a value of 40 represents 60% growth inhibition. A value of 0 means no net growth occurred over the course of the experiment. A value of -40 indicates 40% of cells at the beginning of the experiment died by the end of the experiment. A value of -100 means all cells are dead at the end of the experiment.
NCI-60 Human Tumor Cell Lines Screen was performed using the standard one-dose NCI protocol, which is described in more detail at https://dtp.cancer.gov/discovery_development/nci-60/default.htm.
Compounds with GIPRCNT values below 10 were considered active. Activity score was based on GIPRCNT using the following formula: […]
Score is 0 for GIPRCNT values of 100 or above, 50 for GIPRCNT values of 0, and 100 for GIPRCNT values of -100.
As for `O=c1c2c(c(=O)n1O)c1c3ccc[nH]c3nc1c1nc3[nH]cccc3c12`, the growth is 67.7%.
For the compound `O=C(Cn1c[n+](CC(=O)c2ccc(-c3ccccc3)cc2)c2ccccc21)Nc1cccc2cccnc12`, the growth is 12.9%.
`Cn1ccnc1C(=O)/C=C/c1ccc(CC(=O)NC2CCCCC2)cc1`: the growth is 59.7%.
Take `COc1cc(C=O)ccc1OC1OC(COC(C)=O)C(OC(C)=O)C(OC(C)=O)C1OC(C)=O` (stereo not given): the growth is 95.8%.
`OCc1cnccc1NCCCCOc1ccc(Oc2ccccc2)cc1`: the growth was 56%.
For the compound `O=C(Nc1ccc(-c2ccc3c(c2)NC(=O)/C3=C\c2ccc[nH]2)cc1)NC1CC1`, the growth was 99.4%.
Regarding `Cc1cc2c(C(=O)NCC#N)cccc2n1-c1nc2c(c(NCc3ccccc3)n1)CCCC2`, the growth was -18.8% (active).
Turning to `COc1cc(-c2cc(-c3ccc(N(C)C)cc3)nc(N3CCOCC3)c2C#N)cc(OC)c1OC`, the growth is 44.4%.
As for `O=C(Cc1ccc(/C=C/C(=O)c2ncc[nH]2)cc1)Nc1ccc(Cl)cc1`, the growth is 39%.
As to `O=C(Nc1ncc(Cc2cc(Cl)ccc2Cl)s1)c1cccs1`, the growth was 53.4%.
As to `COc1cc2cc(Oc3cccc(NC(=O)Nc4cc(C(F)(F)F)cc(C(F)(F)F)c4)c3)c(C)nc2cc1OC`, the growth is 6.82% (active).
In the case of `COC(=O)N[C@H]1CCc2c(Cl)c(OC)c(OC)c(OC)c2-c2ccc(SC)c(=O)cc21`, the growth was 21.1%.
To `O=[N+]([O-])c1cc(Br)c2cccc3c2c1CC3` belongs 96.2%; to `CC/C(=C\c1ccc(OC)cc1)C(=O)c1ccc(OC)cc1`, 75.7%.
As for `CCCCCN1C=C/C(=C\C(=O)n2ccc3ccccc32)c2ccccc21`, the growth was 85.3%.
Then `O=Cc1ccc(-c2cn3ccnc3c(-c3ccc4ncn(Cc5ccccc5)c4c3)n2)cc1`, with 81%.
For `CC(=O)Oc1ccc(/C=N/NC(N)=S)nc1`, the growth was 81%.
To `COc1ccc(C(=O)/C=C/c2cc3ccccc3n3nnnc23)cc1` belongs 103%; to `CCOC(=O)c1ccc2c(c1)ncn2-c1ccc(NC(=O)Nc2cccc(C)c2)cc1`, 67.4%; to `Cc1ccc(NC(=O)c2cc(-c3nc4ccccc4s3)c(=O)n(NS(=O)(=O)c3ccc(Cl)cc3)c2N)cc1`, 100%.
Consider `C#Cc1cccc(NC(=O)c2cccc(NC(=O)CCl)c2)c1`, for which the growth was -70.8% [8.25 µM] (active).
For `CCCCOc1ccc(/C=N/Nc2cc(C)nc3ccc(Br)cc23)cc1`, the growth is 53.3%.
On to `NC(=S)N1N=C(c2ccccc2)CC1c1cn(-c2ccccc2)nc1-c1ccc(OCc2ccccc2)cc1` (stereo not given), for which the growth was 89.2%.
`COCCCN1CC(O)=C(c2nc(-c3ccc(C)cc3)cs2)C1=N`: the growth is 94.3%.
Take `Oc1ccc(C(c2ccc(O)cc2)c2ccc(Br)cn2)cc1`: the growth is -17.1% (active).
As to `COc1cc(/C=C\c2cc(OC)c(OC)c(OC)c2)cc(NC(=O)/C=C/c2cc(OC)c(OC)c(OC)c2)c1OC`, the growth was 29.3%.
Regarding `OCc1cnc2ccccc2c1NC1CCCCCC1`, the growth is 82.2%.
Turning to `O=C(NNc1nc2c(F)cccc2n2cccc12)c1cnccn1`, the growth is 36.2%.
On to `NC1=NN=C(N)C1=Cc1cc2ccccc2n2nnnc12`, for which the growth was 86.6%.
`OC(c1cccc(C(F)(F)F)c1)c1cnccc1NC1CCCCC1` (stereo not given): the growth is 69.4%.
On to `CNCCn1c(=O)c2cc(OC)c(OC)cc2c2ccc3cc4c(cc3c21)OCO4`, for which the growth was 8.41% (active).
Turning to `COc1cc(/C(C)=C(\c2ccc(Cl)cc2)c2ccc(OCCN3CCCC3)cc2)ccc1F`, the growth was 53%.
On to `CC1=C(C(=O)/C=C/c2c[nH]c3ccccc23)C(c2ccccc2)NC(=S)N1` (stereo not given), for which the growth was 95.1%.
With `O=C(c1ccccc1)N1N=C(c2ccc(-n3ccc(C(F)(F)F)n3)c(F)c2)CC1c1ccc[nH]1` (stereo not given), the growth is 101%.
As for `CCCCCN1C=C/C(=C\C(=O)N(C)c2ccc(OC(F)(F)F)cc2)c2ccccc21`, the growth is 93.7%.
For the compound `c1ccc(-c2c(-c3ccccc3)[n+](Cc3ccc4ccccc4c3)c(-c3cccc4ccccc34)n2Cc2ccc3ccccc3c2)cc1`, the growth was -60.8% (active).
Turning to `NC(=O)Nc1ccc(-n2cnc3cc(-c4ccc(O)cc4)ccc32)cc1`, the growth was 96%.
For the compound `CC(=O)O[C@H]1Cc2c([nH]c3ccccc23)[C@@H](c2ccc(Cl)cc2)N1C(=O)CCNC(C)(C)C`, the growth was 36.3%.
Regarding `O=S(=O)(NCCNc1nccc(-c2c(-c3cccc(F)c3)nc3sccn23)n1)c1ccccc1`, the growth is 33.1%.
With `COc1cc(C2C3=C(COC3=O)N(CCO)c3cc4c(cc32)OCO4)cc(OC)c1OC` (stereo not given), the growth is 19.6%.
